Legend:
Experiment in all cases: log2 ratio of Biotin-Ahx-Ub-VS probe labelling (fragment/DMSO); higher = less target engagement (more negative = stronger competition), active = hit call of the paper (q ≤ 0.05, log2 ratio ≤ -1)
Conditions in all cases: compound concentration: 200 uM; treatment time: 3 h
USP42 = target: T1, USP42 (UniProt Q9H9J4)
T1 sequence (whole entry): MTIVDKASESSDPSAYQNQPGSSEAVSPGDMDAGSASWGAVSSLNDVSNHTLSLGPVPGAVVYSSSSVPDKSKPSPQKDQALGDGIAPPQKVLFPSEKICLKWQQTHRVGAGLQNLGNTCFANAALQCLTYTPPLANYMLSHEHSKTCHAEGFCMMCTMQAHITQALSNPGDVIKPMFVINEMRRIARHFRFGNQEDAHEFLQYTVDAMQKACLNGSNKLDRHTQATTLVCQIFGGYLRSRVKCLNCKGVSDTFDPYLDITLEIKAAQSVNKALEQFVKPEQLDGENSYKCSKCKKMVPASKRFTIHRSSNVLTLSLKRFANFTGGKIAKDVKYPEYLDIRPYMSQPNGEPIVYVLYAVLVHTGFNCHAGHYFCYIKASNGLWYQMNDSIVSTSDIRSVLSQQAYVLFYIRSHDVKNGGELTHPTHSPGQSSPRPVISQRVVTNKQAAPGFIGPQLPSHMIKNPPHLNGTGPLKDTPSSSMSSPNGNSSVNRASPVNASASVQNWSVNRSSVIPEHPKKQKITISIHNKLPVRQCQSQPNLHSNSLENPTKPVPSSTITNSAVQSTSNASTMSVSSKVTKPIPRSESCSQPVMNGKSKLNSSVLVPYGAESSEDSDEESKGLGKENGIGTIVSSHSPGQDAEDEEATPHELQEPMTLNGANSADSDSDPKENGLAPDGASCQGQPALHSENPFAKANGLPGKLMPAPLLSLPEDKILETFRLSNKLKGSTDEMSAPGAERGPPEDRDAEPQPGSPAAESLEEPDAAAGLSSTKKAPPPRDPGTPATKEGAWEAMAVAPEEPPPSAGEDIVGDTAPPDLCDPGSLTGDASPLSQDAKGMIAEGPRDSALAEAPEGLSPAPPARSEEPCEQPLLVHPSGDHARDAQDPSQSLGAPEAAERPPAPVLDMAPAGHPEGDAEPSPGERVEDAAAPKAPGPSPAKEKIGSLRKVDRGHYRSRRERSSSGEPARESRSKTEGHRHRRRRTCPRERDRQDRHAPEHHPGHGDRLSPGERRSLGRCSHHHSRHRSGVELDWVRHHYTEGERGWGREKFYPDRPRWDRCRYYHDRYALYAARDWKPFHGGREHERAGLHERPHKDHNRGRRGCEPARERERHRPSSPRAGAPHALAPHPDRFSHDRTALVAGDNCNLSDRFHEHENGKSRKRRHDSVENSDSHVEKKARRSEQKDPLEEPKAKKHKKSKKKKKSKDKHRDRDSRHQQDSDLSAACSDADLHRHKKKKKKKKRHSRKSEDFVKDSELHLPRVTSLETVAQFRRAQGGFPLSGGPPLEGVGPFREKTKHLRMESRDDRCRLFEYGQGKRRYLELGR
Procedure, shortened: (§1)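 Each value is an average log2 ratio of fragment to vehicle, tested by unpaired t-test. The underlying Spectronaut label-free quantities were global-median-normalised, and only proteins with ≥2 unique peptides were included. Triplicate HEK293T lysate samples (495 µg) were exposed to fragment at 200 µM or vehicle for 3 h, then to Biotin-Ahx-Ub-VS at 0.5 µM final for 1 h, before NeutrAvidin enrichment of labelled DUBs, LysC and trypsin digestion, and diaPASEF LC-MS/MS.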

USP46 = USP46 (UniProt P62068)
Chain of USP46 (P62068 whole entry): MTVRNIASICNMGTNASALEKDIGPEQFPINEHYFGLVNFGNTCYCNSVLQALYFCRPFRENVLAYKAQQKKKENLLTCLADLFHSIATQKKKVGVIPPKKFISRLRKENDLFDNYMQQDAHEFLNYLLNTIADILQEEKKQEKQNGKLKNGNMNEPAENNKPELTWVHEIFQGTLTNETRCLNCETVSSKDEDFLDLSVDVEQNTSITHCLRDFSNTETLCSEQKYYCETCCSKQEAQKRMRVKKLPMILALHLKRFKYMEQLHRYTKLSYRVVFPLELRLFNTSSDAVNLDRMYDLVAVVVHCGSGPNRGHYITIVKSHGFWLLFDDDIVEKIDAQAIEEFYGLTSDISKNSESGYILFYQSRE
Procedure, shortened: as §1

USP47 = target: T2, USP47 (UniProt Q96K76)
T2 sequence (whole entry): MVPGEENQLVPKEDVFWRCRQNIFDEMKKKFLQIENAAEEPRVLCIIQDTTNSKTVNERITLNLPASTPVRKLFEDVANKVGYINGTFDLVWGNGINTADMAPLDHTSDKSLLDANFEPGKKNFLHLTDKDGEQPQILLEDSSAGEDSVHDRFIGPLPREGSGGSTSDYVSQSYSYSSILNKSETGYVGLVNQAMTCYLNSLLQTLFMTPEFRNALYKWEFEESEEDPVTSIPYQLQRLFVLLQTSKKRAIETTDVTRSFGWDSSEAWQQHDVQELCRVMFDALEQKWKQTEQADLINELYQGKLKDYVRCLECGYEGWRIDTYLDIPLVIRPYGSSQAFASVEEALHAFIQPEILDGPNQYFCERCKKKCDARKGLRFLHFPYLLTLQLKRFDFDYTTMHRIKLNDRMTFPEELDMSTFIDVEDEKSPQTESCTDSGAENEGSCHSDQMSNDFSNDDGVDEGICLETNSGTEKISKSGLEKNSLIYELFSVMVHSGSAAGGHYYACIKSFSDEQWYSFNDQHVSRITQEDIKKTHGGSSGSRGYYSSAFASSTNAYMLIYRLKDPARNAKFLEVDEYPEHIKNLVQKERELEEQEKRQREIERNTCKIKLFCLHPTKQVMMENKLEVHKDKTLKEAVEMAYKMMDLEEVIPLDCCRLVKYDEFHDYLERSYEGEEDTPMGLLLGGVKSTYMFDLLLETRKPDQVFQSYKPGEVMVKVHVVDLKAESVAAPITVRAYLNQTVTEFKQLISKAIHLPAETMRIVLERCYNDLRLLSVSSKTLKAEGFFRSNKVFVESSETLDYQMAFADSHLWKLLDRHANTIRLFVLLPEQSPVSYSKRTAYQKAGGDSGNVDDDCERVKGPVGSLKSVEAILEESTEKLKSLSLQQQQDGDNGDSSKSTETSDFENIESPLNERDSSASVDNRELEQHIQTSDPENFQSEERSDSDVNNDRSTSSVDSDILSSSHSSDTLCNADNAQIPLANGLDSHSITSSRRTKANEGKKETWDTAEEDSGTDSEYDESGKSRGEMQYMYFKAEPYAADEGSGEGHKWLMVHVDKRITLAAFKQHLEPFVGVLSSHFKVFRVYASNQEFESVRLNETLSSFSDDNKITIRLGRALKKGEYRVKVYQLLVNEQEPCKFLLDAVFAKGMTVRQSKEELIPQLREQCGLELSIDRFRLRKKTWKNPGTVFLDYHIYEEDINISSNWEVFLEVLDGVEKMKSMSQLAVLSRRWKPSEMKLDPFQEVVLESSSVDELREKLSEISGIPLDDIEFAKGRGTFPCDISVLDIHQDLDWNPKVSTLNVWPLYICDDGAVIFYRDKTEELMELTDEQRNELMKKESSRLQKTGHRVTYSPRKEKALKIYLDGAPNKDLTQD
Procedure, shortened: as §1

USP48 = target: T3, USP48 (UniProt Q86UV5)
T3 sequence (whole entry): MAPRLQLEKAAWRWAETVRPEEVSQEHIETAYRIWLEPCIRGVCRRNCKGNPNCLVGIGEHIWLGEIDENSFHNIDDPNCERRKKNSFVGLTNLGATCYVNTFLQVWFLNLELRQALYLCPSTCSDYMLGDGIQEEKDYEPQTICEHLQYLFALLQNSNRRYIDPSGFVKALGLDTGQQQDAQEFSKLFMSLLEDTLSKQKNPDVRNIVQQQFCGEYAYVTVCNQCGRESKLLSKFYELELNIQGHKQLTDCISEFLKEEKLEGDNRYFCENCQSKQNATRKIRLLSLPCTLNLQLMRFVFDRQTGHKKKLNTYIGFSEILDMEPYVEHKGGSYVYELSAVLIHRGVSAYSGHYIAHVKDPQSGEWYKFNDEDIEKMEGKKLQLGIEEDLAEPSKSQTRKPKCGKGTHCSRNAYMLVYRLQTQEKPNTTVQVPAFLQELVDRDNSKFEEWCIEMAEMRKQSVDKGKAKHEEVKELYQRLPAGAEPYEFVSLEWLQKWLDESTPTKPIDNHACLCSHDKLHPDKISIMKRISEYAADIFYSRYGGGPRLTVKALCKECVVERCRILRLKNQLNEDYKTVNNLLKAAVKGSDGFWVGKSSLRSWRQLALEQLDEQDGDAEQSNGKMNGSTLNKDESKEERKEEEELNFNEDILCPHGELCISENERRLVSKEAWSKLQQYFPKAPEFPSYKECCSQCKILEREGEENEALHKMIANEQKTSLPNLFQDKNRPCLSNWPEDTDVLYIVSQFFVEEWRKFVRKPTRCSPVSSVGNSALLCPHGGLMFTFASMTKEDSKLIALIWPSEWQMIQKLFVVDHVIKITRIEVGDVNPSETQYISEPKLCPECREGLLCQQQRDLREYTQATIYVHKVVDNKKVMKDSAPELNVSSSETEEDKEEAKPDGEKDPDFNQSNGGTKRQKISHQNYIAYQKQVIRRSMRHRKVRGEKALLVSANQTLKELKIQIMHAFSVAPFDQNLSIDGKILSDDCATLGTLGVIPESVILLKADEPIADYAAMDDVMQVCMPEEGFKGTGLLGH
Procedure, shortened: as §1

USP5 = target: T4, USP5 (UniProt P45974)
T4 sequence (whole entry): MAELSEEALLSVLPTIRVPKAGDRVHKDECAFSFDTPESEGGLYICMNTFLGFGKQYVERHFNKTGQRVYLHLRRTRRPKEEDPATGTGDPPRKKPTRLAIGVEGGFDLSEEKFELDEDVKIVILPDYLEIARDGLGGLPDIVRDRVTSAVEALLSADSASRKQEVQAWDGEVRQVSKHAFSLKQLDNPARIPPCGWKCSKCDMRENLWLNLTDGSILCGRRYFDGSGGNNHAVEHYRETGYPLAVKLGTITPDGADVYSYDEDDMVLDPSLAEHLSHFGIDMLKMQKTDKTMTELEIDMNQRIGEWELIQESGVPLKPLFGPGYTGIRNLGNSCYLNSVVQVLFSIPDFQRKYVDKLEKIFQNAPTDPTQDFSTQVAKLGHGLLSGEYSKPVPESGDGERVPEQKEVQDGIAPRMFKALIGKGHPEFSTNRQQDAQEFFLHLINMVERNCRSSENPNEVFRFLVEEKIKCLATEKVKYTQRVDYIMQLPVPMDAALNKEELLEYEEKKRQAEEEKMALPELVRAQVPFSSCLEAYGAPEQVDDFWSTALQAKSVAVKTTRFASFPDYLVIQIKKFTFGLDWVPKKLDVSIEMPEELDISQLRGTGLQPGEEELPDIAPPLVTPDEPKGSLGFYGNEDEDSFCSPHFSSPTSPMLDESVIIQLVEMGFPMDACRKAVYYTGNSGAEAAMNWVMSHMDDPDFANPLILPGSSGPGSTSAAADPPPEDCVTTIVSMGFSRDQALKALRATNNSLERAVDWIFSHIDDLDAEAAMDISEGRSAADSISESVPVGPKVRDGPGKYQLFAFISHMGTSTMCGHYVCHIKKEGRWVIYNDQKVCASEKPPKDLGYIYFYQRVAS
Procedure, shortened: as §1

USP54 = USP54 (UniProt Q70EL1)
Procedure, shortened: as §1

USP7 = USP7 (UniProt Q93009)
Chain of USP7 (Q93009 whole entry, looked up): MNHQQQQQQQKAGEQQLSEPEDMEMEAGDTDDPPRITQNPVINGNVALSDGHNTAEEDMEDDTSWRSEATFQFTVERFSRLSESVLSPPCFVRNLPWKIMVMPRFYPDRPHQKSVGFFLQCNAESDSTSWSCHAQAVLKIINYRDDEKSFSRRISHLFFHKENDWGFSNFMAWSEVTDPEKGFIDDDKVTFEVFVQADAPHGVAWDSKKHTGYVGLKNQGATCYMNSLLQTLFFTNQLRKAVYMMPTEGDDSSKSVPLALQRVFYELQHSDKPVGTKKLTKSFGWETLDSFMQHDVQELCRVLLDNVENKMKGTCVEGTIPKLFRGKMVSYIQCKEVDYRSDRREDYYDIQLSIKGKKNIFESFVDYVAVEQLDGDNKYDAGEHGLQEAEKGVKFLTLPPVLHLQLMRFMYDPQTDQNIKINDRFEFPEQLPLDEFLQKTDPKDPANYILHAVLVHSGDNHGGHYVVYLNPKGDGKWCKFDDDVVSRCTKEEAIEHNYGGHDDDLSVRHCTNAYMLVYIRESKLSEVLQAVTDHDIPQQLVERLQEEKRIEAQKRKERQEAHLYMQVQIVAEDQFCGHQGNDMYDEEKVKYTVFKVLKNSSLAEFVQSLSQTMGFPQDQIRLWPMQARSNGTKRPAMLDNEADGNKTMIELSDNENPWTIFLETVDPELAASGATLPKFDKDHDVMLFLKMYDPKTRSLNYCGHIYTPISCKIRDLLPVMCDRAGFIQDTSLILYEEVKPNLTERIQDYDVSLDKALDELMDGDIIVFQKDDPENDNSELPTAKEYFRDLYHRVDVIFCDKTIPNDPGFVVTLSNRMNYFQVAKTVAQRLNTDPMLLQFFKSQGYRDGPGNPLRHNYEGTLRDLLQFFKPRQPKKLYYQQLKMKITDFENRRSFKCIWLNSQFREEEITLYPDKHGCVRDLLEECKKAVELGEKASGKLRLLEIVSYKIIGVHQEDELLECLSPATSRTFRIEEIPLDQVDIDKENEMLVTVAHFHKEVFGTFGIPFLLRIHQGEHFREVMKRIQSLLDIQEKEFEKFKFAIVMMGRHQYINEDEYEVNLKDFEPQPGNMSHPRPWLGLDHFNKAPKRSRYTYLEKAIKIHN
Procedure, shortened: as §1

USP8 = target: T5, USP8 (UniProt P40818)
T5 sequence (whole entry): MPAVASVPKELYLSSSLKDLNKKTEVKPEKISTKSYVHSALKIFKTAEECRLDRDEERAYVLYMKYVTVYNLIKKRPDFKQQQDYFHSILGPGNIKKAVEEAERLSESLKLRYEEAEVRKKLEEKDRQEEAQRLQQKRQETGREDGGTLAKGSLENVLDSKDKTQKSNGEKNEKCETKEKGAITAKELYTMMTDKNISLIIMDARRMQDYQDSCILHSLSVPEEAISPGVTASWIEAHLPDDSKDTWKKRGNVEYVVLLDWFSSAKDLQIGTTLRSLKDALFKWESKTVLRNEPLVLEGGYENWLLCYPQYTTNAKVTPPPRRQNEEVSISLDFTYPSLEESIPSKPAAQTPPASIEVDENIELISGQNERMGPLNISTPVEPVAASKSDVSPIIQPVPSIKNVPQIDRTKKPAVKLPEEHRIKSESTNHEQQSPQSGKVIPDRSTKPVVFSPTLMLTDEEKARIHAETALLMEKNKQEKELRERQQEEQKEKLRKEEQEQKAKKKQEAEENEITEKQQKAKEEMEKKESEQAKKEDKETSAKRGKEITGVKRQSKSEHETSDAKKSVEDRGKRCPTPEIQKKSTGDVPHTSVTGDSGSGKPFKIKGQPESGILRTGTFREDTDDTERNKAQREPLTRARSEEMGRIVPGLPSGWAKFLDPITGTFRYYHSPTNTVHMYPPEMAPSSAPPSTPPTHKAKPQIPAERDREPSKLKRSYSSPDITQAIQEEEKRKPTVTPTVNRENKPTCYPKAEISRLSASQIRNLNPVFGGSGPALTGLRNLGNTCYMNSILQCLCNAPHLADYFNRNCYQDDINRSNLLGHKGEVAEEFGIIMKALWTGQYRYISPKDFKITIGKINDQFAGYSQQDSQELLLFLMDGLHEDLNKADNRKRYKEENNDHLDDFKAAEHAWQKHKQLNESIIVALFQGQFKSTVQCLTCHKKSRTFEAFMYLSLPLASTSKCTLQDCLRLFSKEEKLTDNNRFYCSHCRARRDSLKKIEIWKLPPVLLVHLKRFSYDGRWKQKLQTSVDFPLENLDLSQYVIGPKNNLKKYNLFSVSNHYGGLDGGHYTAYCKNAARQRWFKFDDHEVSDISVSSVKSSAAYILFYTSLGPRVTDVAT
Procedure, shortened: as §1

USP9X = USP9X (UniProt Q93008)
Chain of USP9X (Q93008 whole entry): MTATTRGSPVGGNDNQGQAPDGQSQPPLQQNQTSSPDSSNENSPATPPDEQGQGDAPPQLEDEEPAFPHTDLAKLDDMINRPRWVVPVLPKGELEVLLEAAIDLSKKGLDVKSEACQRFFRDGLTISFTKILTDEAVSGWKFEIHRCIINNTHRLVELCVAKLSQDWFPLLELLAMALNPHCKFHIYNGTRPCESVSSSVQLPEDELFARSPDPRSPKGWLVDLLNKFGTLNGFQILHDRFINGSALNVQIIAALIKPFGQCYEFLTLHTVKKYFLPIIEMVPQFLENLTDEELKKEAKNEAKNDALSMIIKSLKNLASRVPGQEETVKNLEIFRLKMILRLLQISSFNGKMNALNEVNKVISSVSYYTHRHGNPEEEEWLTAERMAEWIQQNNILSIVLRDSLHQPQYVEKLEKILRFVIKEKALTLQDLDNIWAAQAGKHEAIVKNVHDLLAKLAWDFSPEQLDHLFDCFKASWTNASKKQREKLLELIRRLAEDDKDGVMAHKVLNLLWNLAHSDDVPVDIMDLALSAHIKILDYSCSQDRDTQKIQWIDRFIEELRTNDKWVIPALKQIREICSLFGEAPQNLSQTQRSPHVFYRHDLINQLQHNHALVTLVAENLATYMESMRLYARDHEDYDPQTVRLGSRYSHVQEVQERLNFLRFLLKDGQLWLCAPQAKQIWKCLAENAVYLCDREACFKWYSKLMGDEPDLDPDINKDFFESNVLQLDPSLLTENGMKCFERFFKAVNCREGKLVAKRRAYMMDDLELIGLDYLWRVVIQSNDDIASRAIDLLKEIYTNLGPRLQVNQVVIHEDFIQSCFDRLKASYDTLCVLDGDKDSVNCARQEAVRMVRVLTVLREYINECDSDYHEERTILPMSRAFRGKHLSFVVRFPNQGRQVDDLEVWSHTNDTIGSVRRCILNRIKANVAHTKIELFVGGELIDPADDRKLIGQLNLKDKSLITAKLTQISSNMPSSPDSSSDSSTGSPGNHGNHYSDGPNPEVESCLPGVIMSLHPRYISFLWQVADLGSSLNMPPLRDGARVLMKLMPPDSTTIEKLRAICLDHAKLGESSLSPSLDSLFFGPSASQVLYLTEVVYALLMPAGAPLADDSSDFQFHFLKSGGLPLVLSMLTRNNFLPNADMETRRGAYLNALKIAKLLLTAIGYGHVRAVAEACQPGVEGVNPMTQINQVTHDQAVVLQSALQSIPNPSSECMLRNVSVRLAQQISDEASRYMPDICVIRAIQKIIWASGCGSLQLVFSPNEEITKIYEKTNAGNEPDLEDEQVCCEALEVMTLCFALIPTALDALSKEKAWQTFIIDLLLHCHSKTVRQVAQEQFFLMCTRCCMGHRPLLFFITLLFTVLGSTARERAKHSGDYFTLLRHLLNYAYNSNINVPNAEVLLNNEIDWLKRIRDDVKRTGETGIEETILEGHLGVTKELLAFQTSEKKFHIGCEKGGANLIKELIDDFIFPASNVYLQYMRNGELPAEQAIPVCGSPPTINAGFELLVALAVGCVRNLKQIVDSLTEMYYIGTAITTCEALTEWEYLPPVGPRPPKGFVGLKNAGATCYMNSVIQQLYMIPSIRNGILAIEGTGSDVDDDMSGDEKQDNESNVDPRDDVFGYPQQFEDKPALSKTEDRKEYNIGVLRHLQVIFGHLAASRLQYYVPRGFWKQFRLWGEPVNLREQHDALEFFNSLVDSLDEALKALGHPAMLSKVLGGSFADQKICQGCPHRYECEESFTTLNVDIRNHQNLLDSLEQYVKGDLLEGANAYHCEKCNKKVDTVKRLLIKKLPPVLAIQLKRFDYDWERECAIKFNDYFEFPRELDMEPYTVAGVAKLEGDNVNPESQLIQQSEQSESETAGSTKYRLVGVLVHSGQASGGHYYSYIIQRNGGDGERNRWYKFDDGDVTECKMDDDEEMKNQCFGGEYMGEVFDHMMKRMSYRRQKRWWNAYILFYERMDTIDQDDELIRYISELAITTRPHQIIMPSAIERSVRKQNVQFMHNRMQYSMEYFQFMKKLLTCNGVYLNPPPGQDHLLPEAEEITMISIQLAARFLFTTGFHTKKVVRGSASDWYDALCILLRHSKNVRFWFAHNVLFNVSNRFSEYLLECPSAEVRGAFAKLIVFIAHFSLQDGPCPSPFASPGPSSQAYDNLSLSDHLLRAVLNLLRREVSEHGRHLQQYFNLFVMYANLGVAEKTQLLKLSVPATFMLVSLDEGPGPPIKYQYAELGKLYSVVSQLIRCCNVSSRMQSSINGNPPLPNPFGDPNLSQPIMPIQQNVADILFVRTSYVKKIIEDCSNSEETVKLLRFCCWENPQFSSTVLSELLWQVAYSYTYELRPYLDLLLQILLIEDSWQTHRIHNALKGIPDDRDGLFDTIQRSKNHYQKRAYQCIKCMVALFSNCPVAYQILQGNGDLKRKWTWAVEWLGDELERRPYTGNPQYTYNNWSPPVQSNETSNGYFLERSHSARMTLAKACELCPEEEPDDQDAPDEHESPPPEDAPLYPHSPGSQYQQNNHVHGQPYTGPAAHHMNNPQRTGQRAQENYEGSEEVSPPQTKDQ
Procedure, shortened: as §1

UniProt O00487 = target: UniProt O00487
Chain of UniProt O00487 (O00487 whole entry): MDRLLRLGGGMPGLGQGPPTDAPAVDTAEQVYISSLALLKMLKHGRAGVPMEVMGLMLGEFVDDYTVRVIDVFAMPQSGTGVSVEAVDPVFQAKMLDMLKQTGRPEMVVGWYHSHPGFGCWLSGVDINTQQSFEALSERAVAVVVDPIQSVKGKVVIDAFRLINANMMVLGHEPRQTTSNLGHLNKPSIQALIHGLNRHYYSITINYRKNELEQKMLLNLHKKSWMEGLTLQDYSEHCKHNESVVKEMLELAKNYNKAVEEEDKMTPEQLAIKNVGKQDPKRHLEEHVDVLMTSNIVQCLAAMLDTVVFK
Procedure, shortened: as §1

Measured: log2 ratio of Biotin-Ahx-Ub-VS probe labelling

O=C(CCl)NCCc1ccc2c(c1)OCCO2
inactive: USP42 0.217 | USP46 0.147 | USP47 0.109 | USP48 -0.413 | USP5 -0.336 | USP54 0.647 | USP7 -0.433 | USP8 0.0104 | USP9X -0.26 | UniProt O00487 -0.093

— the supplement of paper PMC11732987, “Enantioselective OTUD7B fragment discovery through chemoproteomics screening and high-throughput optimisation” (Communications Chemistry, 2025)
